Inconclusive results are not listed. Active and inactive are the calls of the source. Calls follow the shape of the dose curve; as a rule, active = well fitted cell-killing curve with a large enough effect; inconclusive = small, poorly fitted or top-dose-only effect; inactive = flat fitted curve, though single readings scatter. Numbered stars: 1 amine (or outer) side, 2 acyl side, 3 side chain; on linkers, the order of the positions; unused ones are H or OH. Bridge positions count the residues as written; N and C are the ends. Square brackets hold non-standard residues; d marks the D form. Peptide text beside a SMILES is read from it. I, II: the chains in the order shown. Actinocin(9to1) = Cc1c2oc3c(C)ccc(C(=O)[*:1])c3nc-2c(C(=O)[*:2])c(N)c1=O; NMeV = CN[C@H](C(=O)O)C(C)C; Sar = CNCC(=O)O

The nature of assay [1]: Cell Viability - LYMP2-009 (AID 968). Also: nearly all actives have a fitted effect of over 55% in size. The settings on record: LYMP2-009 lymphoblastoid cell viability; series mostly up to 92.2 µM.
The nature of assay [2]: Cell Viability - LYMP2-013 (AID 970). Also: nearly all actives have a fitted effect of over 55% in size. The settings on record: LYMP2-013 lymphoblastoid cells viability; series mostly up to 92.2 µM. The essentials:
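Human lymphoblastoid LYMP2-013 cells, 2500/well, treated 24 h at 37 C in complete medium; viability as intracellular ATP by CellTiter-Glo luminescence after 30 min. AC50 from Hill fits of qHTS concentration-response.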

Assay [3] can be described thus: Cell Viability - LYMP2-015 (AID 971). Also: nearly all actives have a fitted effect of over 55% in size. The settings on record: LYMP2-015 lymphoblastoid cell viability; series mostly up to 92.2 µM. The essentials: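 LYMP2-015 human lymphoblastoid cells (2500/well) in complete medium, compound-treated 24 h at 37 C; viability read as cellular ATP by CellTiter-Glo luminescence after 30 min at room temperature. AC50 from Hill-equation fits of qHTS concentration-response data.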

A short description of assay [4]: Cell Viability - LYMP2-017 (AID 972). Also: nearly all actives have a fitted effect of over 55% in size. The settings on record: LYMP2-017 lymphoblastoid cell viability; series mostly up to 92.2 µM. The essentials: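 LYMP2-017 human lymphoblastoid cells (2500/well) settled 5 hr at 37 C, then exposed to compound 24 hr at 37 C in complete medium. Viability taken as intracellular ATP by CellTiter-Glo luminescence after 30 min at RT; AC50 from Hill fits.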

The nature of assay [5]: Cell Viability - LYMP2-019 (AID 973). Also: nearly all actives have a fitted effect of over 55% in size. The settings on record: LYMP2-019 lymphoblastoid cell line viability; series mostly up to 92.2 µM. Put shortly:
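Human lymphoblastoid LYMP2-019 cells (2500/well) preincubated 5 h at 37 C, then treated 24 h at 37 C in complete medium. Viability by CellTiter-Glo ATP luminescence after 30 min at room temperature; AC50 from Hill fits.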

The nature of assay [6]: Cell Viability - LYMP2-021 (AID 974). The settings on record: LYMP2-021 lymphoblastoid cells viability; series mostly up to 92.2 µM. Put shortly: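 Human lymphoblastoid LYMP2-021 cells, 2500/well in complete medium, treated 24 hours at 37 C. Intracellular ATP by CellTiter-Glo luminescence (30 min, RT); AC50 from Hill fits of concentration-response.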
Assay [7] in a line: Cell Viability - LYMP2-023 (AID 975). Also: nearly all actives have a fitted effect of over 55% in size. The settings on record: LYMP2-023 lymphoblastoid cell viability; series mostly up to 92.2 µM. The essentials: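 LYMP2-023 human lymphoblastoid cells, 2500/well, preincubated 5 hr at 37 C, then compound-treated 24 hr at 37 C in complete medium. CellTiter-Glo luminescence (ATP) after 30 min at room temperature; AC50 from Hill-equation fits; tetraoctylammonium bromide positive control.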

Assay [8] is described as follows: Cell Viability - LYMP2-025 (AID 976). The settings on record: LYMP2-025 lymphoblastoid cell viability; series mostly up to 92.2 µM. Put shortly: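 Human lymphoblastoid LYMP2-025 cells, 2500/well, exposed 24 h at 37 C in complete medium in 1536-well qHTS. Viability as cellular ATP by CellTiter-Glo luminescence; AC50 from Hill fits of concentration-response data.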

The nature of assay [9]: Cell Viability - LYMP2-007 (AID 979).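 Also: cells exposed to compound for 24 h before reading; nearly all actives have a fitted effect of over 60% in size.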 The settings on record: LYMP2-007 lymphoblastoid cell viability; series mostly up to 92.2 µM. The essentials: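 Human lymphoblastoid LYMP2-007 cells (2500/well) preincubated 5 h at 37 C, then treated 24 h at 37 C in complete medium. Viability by CellTiter-Glo ATP luminescence after 30 min at room temperature; AC50 from Hill fits.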
Assay [10] in a line: Cell Viability - LYMP2-002 (AID 977). The settings on record: LYMP2-002 lymphoblastoid cell viability, qHTS; series mostly up to 92.2 µM. Put shortly:
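Luminescent ATP readout (CellTiter-Glo, 30 min room temperature) after 24 h compound exposure at 37 C of a human lymphoblastoid line, 2500 cells/well. AC50 values derived by standard Hill fitting of qHTS concentration-response data.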
Potency is read from the fitted curve at half-maximal effect.

Consider `C[C@]12CC[C@@H]3c4ccc(O)cc4CC[C@H]3[C@@H]1CC[C@@H]2O`, for which the Potency result in assay [1], in assay [2], in assay [3], in assay [4], in assay [5] and in [6] was “inactive” in each case. Besides, the Potency result in assay [7], in assay [8] and in [9] was “inactive” each time.

Take `COc1cccc2c1C(=O)c1c(O)c3c(c(O)c1C2=O)C[C@@](O)(C(C)=O)C[C@@H]3O[C@H]1C[C@H](N)[C@H](O)[C@H](C)O1`: the Potency in assay [1] was 0.251 µM (active); in assay [2], 2 µM (active); in [4], 0.631 µM (active); in assay [5] it was 3.98 µM (active).

For the compound `CC(=O)Oc1ccc(C(c2ccc(OC(C)=O)cc2)c2ccccn2)cc1`, the Potency entry in assay [1], in assay [2], in assay [3], in assay [4], in assay [5] and in [6] was “inactive” in each case. Besides, the Potency entry in [7], in assay [8], in assay [10] and in assay [9] was “inactive” each time.

In the case of `CC(O)C(=O)O` (centres undefined), the Potency entry in [1], in assay [2], in assay [3], in assay [4], in [5] and in assay [6] was “inactive” in each case. In addition, the Potency entry in assay [7], in assay [8], in assay [10] and in assay [9] was “inactive” in each case.

Turning to `COc1cccc2c1C(=O)c1c(O)c3c(c(O)c1C2=O)C[C@@](O)(C(=O)CO)C[C@@H]3O[C@H]1C[C@H](N)[C@H](O)[C@H](C)O1`, the Potency is 0.251 µM (active) in assay [1]; 1 µM (active) in assay [2]; 0.158 µM (active) in assay [3]; 0.631 µM (active) in [4]; 0.631 µM (active) in assay [5]; 0.398 µM (active) in [6]. The Potency in assay [7] is 0.398 µM (active); in [8] it was 0.501 µM (active); in [10] it was 0.251 µM (active); in assay [9], 1 µM (active).

With `O=c1ccc2ccccc2o1`, the Potency entry in assay [1], in assay [2], in [3], in assay [4], in [5] and in assay [6] was “inactive” in each case. The Potency result in assay [7], in [8], in assay [10] and in [9] was “inactive” throughout.

As for `O=C1OC(c2ccc(O)cc2)(c2ccc(O)cc2)c2ccccc21`, the Potency result in assay [1], in assay [2], in assay [3], in assay [4], in assay [5] and in assay [6] was “inactive” in each case. Moreover, the Potency entry in assay [7], in [8], in assay [10] and in [9] was “inactive” throughout.

On to `CC/C(=C(/CC)c1ccc(O)cc1)c1ccc(O)cc1`, for which the Potency result in assay [1], in [2], in assay [3], in [4], in assay [5] and in [6] was “inactive” throughout. For the same compound, the Potency result in assay [7], in [8], in assay [10] and in [9] was “inactive” in each case.

For the compound `Nc1ccc(C(=O)O)cc1`, the Potency entry in assay [1], in assay [2], in assay [3], in assay [4], in [5] and in assay [6] was “inactive” each time. The Potency result in [7], in [8], in assay [10] and in [9] was “inactive” in each case.

Take `COC1=CC(=O)C[C@@H](C)[C@]12Oc1c(Cl)c(OC)cc(OC)c1C2=O`: the Potency entry in assay [1], in [2], in assay [3], in assay [4], in [5] and in assay [6] was “inactive” in each case. For the same compound, the Potency entry in assay [7], in assay [8], in assay [10] and in assay [9] was “inactive” each time.

As to `Oc1c(I)cc(Cl)c2cccnc12`, the Potency entry in assay [8] was “inactive”.

On to `CC(C)(C)CC(C)(C)c1ccc(OCCOCC[N+](C)(C)Cc2ccccc2)cc1`, for which the Potency in [1] was 31.6 µM (active); in assay [2] it was 25.1 µM (active); in assay [3] it was 25.1 µM (active); in assay [4], 31.6 µM (active); in assay [5] it was 39.8 µM (active); in assay [6] it was 31.6 µM (active). Besides, the Potency is 39.8 µM (active) in [7], 39.8 µM (active) in assay [8], 25.1 µM (active) in assay [10] and 25.1 µM (active) in assay [9].

For `C=CCc1ccc(O)c(OC)c1`, the Potency entry in assay [1], in [2], in assay [3], in assay [4], in assay [5] and in [6] was “inactive” each time. The Potency result in [7], in assay [8], in assay [10] and in [9] was “inactive” each time.

On to `O=C(O)CCCCC(=O)O`, for which the Potency entry in assay [1], in [2], in [3], in assay [4], in assay [5] and in assay [6] was “inactive” each time. For the same compound, the Potency result in assay [7], in [8], in assay [10] and in [9] was “inactive” throughout.

For the compound `Oc1c(Cl)cc(Cl)cc1Sc1cc(Cl)cc(Cl)c1O`, the Potency in [1] is 50.1 µM (active); in assay [2] it was 50.1 µM (active); in assay [6], 39.8 µM (active).

For `Cc1c2oc3c(C)ccc(C(=O)N[C@@H]4C(=O)N[C@H](C(C)C)C(=O)N5CCC[C@H]5C(=O)N(C)CC(=O)N(C)[C@@H](C(C)C)C(=O)O[C@@H]4C)c3nc-2c(C(=O)N[C@@H]2C(=O)N[C@H](C(C)C)C(=O)N3CCC[C@H]3C(=O)N(C)CC(=O)N(C)[C@@H](C(C)C)C(=O)O[C@@H]2C)c(N)c1=O` (I: T[dV]P[Sar][NMeV] / II: T[dV]P[Sar][NMeV]; ester I:1-I:C, II:1-II:C; linker I:N-II:N via Actinocin(9to1)), the results for the Potency in assay [4] and in assay [6] were 0.01 µM (active) and 0.0025 µM (active), respectively.

Consider `C=C(CC)C(=O)c1ccc(OCC(=O)O)c(Cl)c1Cl`, for which the Potency is 50.1 µM (active) in [1]; 50.1 µM (active) in [2]; 50.1 µM (active) in [3]; 50.1 µM (active) in assay [4]; 39.8 µM (active) in assay [5]; 39.8 µM (active) in assay [6].

In the case of `CC(=O)O[C@]1(C(C)=O)CC[C@H]2[C@@H]3C[C@H](C)C4=CC(=O)CC[C@]4(C)[C@H]3CC[C@@]21C`, the Potency is 39.8 µM (active) in [1]; 31.6 µM (active) in assay [2]; 39.8 µM (active) in assay [3]; 31.6 µM (active) in assay [4]; 39.8 µM (active) in assay [6]; 39.8 µM (active) in assay [9].

For `CN(C)/N=N/c1nc[nH]c1C(N)=O`, the Potency entry in assay [1], in [2], in assay [3], in assay [4], in [5] and in [6] was “inactive” in each case. The Potency entry in assay [7], in [8], in assay [10] and in assay [9] was “inactive” each time.

On to `Oc1ccc(O)cc1`, for which the Potency is 50.1 µM (active) in [1], 50.1 µM (active) in assay [3], 39.8 µM (active) in assay [4] and 50.1 µM (active) in [6]. The Potency result in assay [7] and in [8] was “inactive” throughout.

As to `NC(=NCCCCCCN=C(N)/N=C(\N)Nc1ccc(Cl)cc1)/N=C(\N)Nc1ccc(Cl)cc1`, the Potency in assay [1] was 50.1 µM (active); in assay [2], 39.8 µM (active); in [3], 39.8 µM (active); in [4], 39.8 µM (active); in assay [6], 39.8 µM (active); in [7] it was 50.1 µM (active). For the same compound, the Potency in assay [9] is 39.8 µM (active).

Turning to `CCCCCCc1ccc(O)cc1O`, the Potency entry in assay [1], in assay [2], in assay [3], in [4], in assay [5] and in assay [6] was “inactive” throughout. In addition, the Potency entry in assay [7], in assay [8], in assay [10] and in assay [9] was “inactive” each time.
